Assays:
Assay in all cases: PBM binding z-score (relative to random genomic background probes); higher = stronger binding; sequences stand for … in GC…GCGATTGACAGCGTAGAATGAAGG
[1] = system: FXR:RXRa (NR concentration 270 nM, RXRa partner concentration 90 nM)
How it was run: (§1)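 Random background probes are the reference for binding z-scores. These scores derive from regression-normalized fluorescence on custom Agilent 4×180K protein-binding microarrays incubated 1 h with ligand-free nuclear receptor dimers. Binding was detected with antibodies against each partner (one per run).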

[2] = system: LXRa:RXRa (NR concentration 270 nM, RXRa partner concentration 90 nM)
How it was run: as §1

[3] = system: LXRa homodimer (NR concentration 270 nM)
How it was run: as §1

[4] = system: LXRb:RXRa (NR concentration 270 nM, RXRa partner concentration 90 nM)
How it was run: as §1

[5] = system: LXRb homodimer (NR concentration 270 nM)
How it was run: as §1

[6] = system: PPARa:RXRa (NR concentration 270 nM, RXRa partner concentration 90 nM)
How it was run: as §1

[7] = system: PPARg:RXRa (NR concentration 180 nM, RXRa partner concentration 90 nM)
How it was run: as §1

[8] = system: PPARg:RXRa 270nM:90nM, anti-RXR (NR concentration 270 nM, RXRa partner concentration 90 nM)
How it was run: as §1

[9] = system: PPARg:RXRa 30nM:10nM, anti-RXR (NR concentration 30 nM, RXRa partner concentration 10 nM)
How it was run: as §1

[10] = system: PPARg:RXRa 90nM:30nM, anti-RXR (NR concentration 90 nM, RXRa partner concentration 30 nM)
How it was run: as §1

[11] = system: PPARg:RXRa DBDmut IVT, anti-RXR (DBD mutation: RXRa K156A/R161A, NR concentration 270 nM, RXRa partner concentration 90 nM)
How it was run: as §1

[12] = system: PPARg:RXRa IVT, anti-PPARg (NR concentration 270 nM, RXRa partner concentration 90 nM)
How it was run: as §1

[13] = system: PPARg DBDmut:RXRa IVT, anti-PPARg (DBD mutation: PPARg1 K132A/R137A, NR concentration 270 nM, RXRa partner concentration 90 nM)
How it was run: as §1

[14] = system: PPARg DBDmut IVT, anti-PPARg (DBD mutation: PPARg1 K132A/R137A, NR concentration 270 nM)
How it was run: as §1

[15] = system: PPARg homodimer (NR concentration 180 nM)
How it was run: as §1

[16] = system: PXR:RXRa (NR concentration 270 nM, RXRa partner concentration 90 nM)
How it was run: as §1

[17] = system: PXR homodimer (NR concentration 270 nM)
How it was run: as §1

[18] = system: RARa:RXR (NR concentration 270 nM, RXRa partner concentration 90 nM)
How it was run: as §1

[19] = system: RARa homodimer (NR concentration 270 nM)
How it was run: as §1

[20] = system: RARb:RXRa (NR concentration 270 nM, RXRa partner concentration 90 nM)
How it was run: as §1

Row | Sequence | PBM binding z-score [1] | PBM binding z-score [2] | PBM binding z-score [3] | PBM binding z-score [4] | PBM binding z-score [5] | PBM binding z-score [6] | PBM binding z-score [7] | PBM binding z-score [8] | PBM binding z-score [9] | PBM binding z-score [10] | PBM binding z-score [11] | PBM binding z-score [12] | PBM binding z-score [13] | PBM binding z-score [14] | PBM binding z-score [15] | PBM binding z-score [16] | PBM binding z-score [17] | PBM binding z-score [18] | PBM binding z-score [19] | PBM binding z-score [20]
1 | TTACCAAGGTGAGAGGTCGTTGATGCACGCCTTG | 1.86 | 1.62 | 0.0582 | 1.46 | -0.758 | 3.59 | 6.22 | 6.4 | 4.84 | 6.5 | 1.49 | 4.04 | 0.616 | 0.0764 | 1.63 | 2.47 | 0.681 | 3.06 | -0.505 | 2.33
2 | TCTTGTAGATCAAGCAGGTGAAGAAAGCCTGAGT | 0.239 | 0.182 | -0.332 | -0.145 | -0.467 | 0.527 | -0.404 | 1.19 | 2.61 | 2.07 | 1.7 | 0.945 | 0.265 | -0.33 | -0.0595 | 0.043 | -0.139 | 0.061 | -0.384 | -0.159
3 | ATCGAAAGGTCGAGGTGAGTAGAGAGAAAGGGAA | 4.27 | 3.47 | 0.0492 | 2.46 | 0.462 | 4.49 | 3.29 | 3.59 | 1.45 | 2.36 | 0.416 | 2.34 | 1.55 | 0.427 | 1.76 | 2.19 | 0.327 | 3.31 | 1.21 | 4.11
4 | CCTTACGGGTCACTGACAGGTTATAGGATTTGGA | 4.95 | 4.33 | 0.341 | 3.36 | -0.182 | 5.09 | 4.36 | 4.46 | 1.48 | 3.55 | 3.61 | 3.81 | 0.353 | -0.0191 | 2.26 | 3.57 | 0.377 | 4.38 | 0.591 | 4.08
5 | ATCGAAAGGTCGAGGTGAGTACAGAGAAAGGGAA | 4.22 | 3.51 | 0.276 | 2.53 | 0.653 | 4.64 | 3.5 | 3.96 | 1.38 | 2.61 | 0.64 | 2.65 | 1.01 | 0.9 | 1.64 | 3.27 | 0.251 | 3.11 | 1.29 | 4.14
6 | AATAGTTGGTCAGCTGAGGTCACACACAATTCGG | 3.52 | 3.25 | 3.1 | 3.57 | 1.05 | 3.81 | 2.21 | 2.14 | 0.525 | 1.25 | 1.3 | 2.86 | 1.06 | 0.792 | 3.85 | 5.58 | 2.36 | 4.78 | 2.44 | 3.7

Source: the supplement of paper PMC6555819
